Test [1] in a line: qHTS assay to identify small molecule agonists of the constitutive androstane receptor (CAR) signaling pathway - cell viability counter screen (AID 1224836). Note: nearly all actives have a fitted effect of over 45% in size. Note: potency is the fitted concentration of half-maximal effect. Put shortly: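 Viability read-out: CellTiter-Fluor fluorescence after 23 h compound exposure at 37 C/5% CO2 in double-stable HepG2-CYP2B6-hCAR cells, with PK11195 present at 0.75 uM final; compounds tested in 15-point titration.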
On the technique in general: Quantitative high-throughput screening tests each substance at several concentrations.

A short description of test [2]: qHTS assay to identify small molecule antagonists of the constitutive androstane receptor (CAR) signaling pathway - cell viability counter screen (AID 1224837). Note: nearly all actives have a fitted effect of over 45% in size. Note: potency is the fitted concentration of half-maximal effect. Put shortly: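 Multiplexed cytotoxicity read-out for the CAR antagonist screen: double-stable HepG2-CYP2B6-hCAR cells co-treated with 50 nM CITCO (final) and compound over 15 concentrations, incubated 23 hr, then assessed by CellTiter-Fluor fluorescence.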

A short description of test [3]: qHTS assay to identify small molecule antagonists of the estrogen related receptor signaling pathway with the pleiotropic PPARgamma coactivator (PGC) from Tox21 10K library - cell viability counter screen (AID 1224840; active = well fitted cell-killing curve with a large enough effect in the repeat runs, not every such curve was filed as active; note: nearly all actives have a fitted effect of over 40% in size). The procedure, abridged:
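Step one, plate 2,000 PGC/ERR cells per well; step two, incubate 6 h at 37 C/5% CO2; step three, pin-transfer compounds; step four, incubate 17.5 h; step five, add CellTiter-Fluor and read fluorescence after 30 min.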

The nature of test [4]: qHTS assay to identify small molecule agonists of the hypoxia (HIF-1) signaling pathway - cell viability counter screen (AID 1224844; calls by dose curve; note: nearly all actives have a fitted effect of over 50% in size; note: potency is the fitted concentration of half-maximal effect). Put shortly:
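Tox21 10K compounds were added to HRE-bla ME-180 cells (0.5% dialyzed FBS) and incubated 17 hrs at 37C; ATP-based CellTiter-Glo luminescence then reported cell viability in the same wells.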

Test [5] in a line: qHTS RealTime-Glo MT Cell Viability Assay in HepG2 cells - 24 hour (AID 1224867). Note: nearly all actives have a fitted effect of over 50% in size. Note: potency is the fitted concentration of half-maximal effect. Put shortly: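 Real-time, nonlytic viability: 600 HepG2 cells/well mixed with NanoLuc enzyme plus prosubstrate; 5 h settle, compound (DMSO) added by pintool; luminescence monitored over 40 h at 37 C.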
Test [6] is described as follows: A CellTox Green Cytotoxicity Assay to monitor cytotoxicity in HEK293 cells - 0 hour (AID 1224869). Note: nearly all actives have a fitted effect of over 50% in size. Note: potency is the fitted concentration of half-maximal effect. The procedure, abridged: (§1)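 Cytotoxicity was tracked continuously in HEK293 cells by a DNA-binding dye excluded from viable cells. Compounds were transferred in DMSO 5 h after seeding; fluorescence was recorded at intervals up to 40 h.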
The nature of test [7]: qHTS RealTime-Glo MT Cell Viability Assay in HepG2 cells - 40 hour (AID 1224870). Note: nearly all actives have a fitted effect of over 50% in size. Note: potency is the fitted concentration of half-maximal effect. The procedure, abridged:
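HepG2 cells (600/well) mixed with RealTime-Glo MT reagent, settled 5 h at 37 C/5% CO2 before compound addition. Nonlytic NanoLuc luminescence from viable-cell prosubstrate reduction read repeatedly during 40 h treatment at 37 C.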

The nature of test [8]: A CellTox Green Cytotoxicity Assay to monitor cytotoxicity in HEK293 cells - 40 hour (AID 1224871). Note: nearly all actives have a fitted effect of over 45% in size. Note: potency is the fitted concentration of half-maximal effect. Put shortly: as §1
For test [9], the target named is Luciferin 4-monooxygenase (Photinus pyralis) (UniProt P08659). In words: qHTS assay to identify small molecule inhibitors of firefly luciferase (AID 1224835). Note: nearly all actives have a fitted effect of over 25% in size. Put shortly: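 Biochemical qHTS: compounds run as interplate titrations against purified firefly enzyme, with D-luciferin and ATP each at its KM concentration. Light output recorded by CCD imaging.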
Test [10] is described as follows: qHTS assay to identify small molecule agonists of H2AX - cell viability counter screen (AID 1224847; calls by dose curve; note: top concentration of the series differs between compounds; nearly all actives have a fitted effect of over 30% in size). Put shortly:
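CHO-K1 wt, 1000 cells/well, o/n 37C; cpds 15 conc, 3 h 37C, 0.76% DMSO; CellTiter-Glo, 30 min RT, luminescence.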

Test [11] is described as follows: qHTS assay to identify small molecule agonists of the estrogen related receptor signaling pathway with the pleiotropic PPARgamma coactivator (PGC) from Tox21 10K library (AID 1224842). Note: nearly all actives have a fitted effect of over 15% in size. The procedure, abridged: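 PGC/ERR reporter cell line, 2,000 cells per well, incubated 6 h at 37 C before 23 nL compound in DMSO was added. After 18 h at 37 C, One-Glo luminescence read following 30 min at room temperature.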

The target of test [12] is Thyrotropin receptor (Homo sapiens) (UniProt P16473). The experiment in a line: qHTS assay to identify small molecule agonists of the thyroid stimulating hormone receptor (TSHR) signaling pathway (AID 1224843; calls by dose curve; note: nearly all actives have a fitted effect of over 45% in size). The procedure, abridged: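 TSHR-HEK293 cells in agonist mode, 30 min room-temperature step, then cAMP measured by competitive HTRF (cAMP-d2 with anti-cAMP cryptate) after 1 h at room temperature. Tested at 15 concentrations in triplicate.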

A short description of test [13]: qHTS assay to identify small molecule agonists of H2AX (AID 1224845; active = well fitted activation curve with a large enough effect in the signal ratio in the repeat runs, not every such curve was filed as active; the % refers to the signal ratio; note: potency is the fitted concentration of half-maximal effect). Put shortly:
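Wild-type CHO-K1 cells, plated overnight, exposed 3hr at 37C to 15 concentrations (0.76% DMSO final). Lysed, then HTRF anti-pH2AX (S139) cryptate and anti-H2AX-d2 antibodies, 24 hr room temperature; 665/620 nm emission read.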

Test [14] can be described thus: qHTS assay to identify small molecule agonists of the hypoxia (HIF-1) signaling pathway (AID 1224846; active = well fitted activation curve with a large enough effect in the signal ratio in the repeat runs, not every such curve was filed as active; the % refers to the signal ratio). Put shortly:
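Steps: seed ME-180 HRE-bla cells (2,000/well, 0.5% dialyzed FBS); incubate 5 hrs at 37C; pin-transfer compounds or DMSO; incubate 17 hrs; add LiveBLAzer B/G substrate CCF4-AM; measure reporter activation by FRET.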

A short description of test [15]: qHTS assay to identify small molecule antagonists of the estrogen related receptor (ERR) signaling pathway from Tox21 library (AID 1224848). Note: nearly all actives have a fitted effect of over 50% in size. Note: potency is the fitted concentration of half-maximal effect. Put shortly: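 ERR reporter cell line (from NTP) seeded 2,000 cells/well, rested 6 h at 37 C/5% CO2, then pin-dosed with compounds in DMSO. After 18 h at 37 C, ONE-Glo added; luminescence read after 30 min at room temperature.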

Test [16] in a line: qHTS assay to identify small molecule agonists of the estrogen related receptor (ERR) signaling pathway from Tox21 library (AID 1224849; calls by dose curve; note: nearly all actives have a fitted effect of over 15% in size). The settings on record: ERR reporter cell line, ONE-Glo luciferase, 18 h; at 92.4 µM (top of the series) unless noted. The procedure, abridged:
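Agonist signal is luciferase luminescence from an ERR reporter cell line treated 18 h at 37 C with DMSO-dissolved compounds, read 30 min after ONE-Glo addition at room temperature.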

The nature of test [17]: qHTS RealTime-Glo MT Cell Viability Assay in HEK293 cells - 32 hour (AID 1224868). Note: nearly all actives have a fitted effect of over 50% in size. Note: potency is the fitted concentration of half-maximal effect. The procedure, abridged: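 Cells + reagent dispensed (600 cells/well, HEK293) → 5 h at 37 C/5% CO2 → 23 nL compound in DMSO pinned → 40 h at 37 C → luminescence read at 0, 8, 16, 24, 32, 40 h.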
In test [18] the target is Nuclear receptor subfamily 1 group I member 3 (Homo sapiens) (UniProt Q14994). The experiment in a line: qHTS assay to identify small molecule antagonists of the constitutive androstane receptor (CAR) signaling pathway (AID 1224838). Note: nearly all actives have a fitted effect of over 40% in size. Note: potency is the fitted concentration of half-maximal effect. The procedure, abridged: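 Compounds were titrated across 15 concentrations onto HepG2 cells double-stably expressing hCAR and a CYP2B6-2.2kb reporter, together with 50 nM CITCO (final). After 24 h at 37 C, luciferase activity was measured by luminescence.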

Test [19] shares this target. The experiment in a line: qHTS assay to identify small molecule agonists of the constitutive androstane receptor (CAR) signaling pathway (AID 1224839). Note: nearly all actives have a fitted effect of over 15% in size. The procedure, abridged:
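Luminescence read-out (ONE-Glo, 30 min, room temperature) from double-stable HepG2-CYP2B6-hCAR cells exposed 24 h to 15-point compound series in presence of 0.75 uM PK11195 final.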

Test [20] is described as follows: qHTS assay to identify small molecule antagonists of the estrogen related receptor signaling pathway with the pleiotropic PPARgamma coactivator (PGC) from Tox21 10K library (AID 1224841; call rule not given here; note: potency is the fitted concentration of half-maximal effect). The procedure, abridged:
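Antagonism in this quantitative HTS is taken from loss of luciferase signal in PGC/ERR cells. Cells (2,000/well) are treated with compounds in DMSO after a 6 h settling period and read by One-Glo luminescence after 18 h.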

Inconclusive results are not listed. A structure can be active in one record and inactive in another. Activity calls are given as the source filed them. Unless noted, calls come from the whole dose curve; as a rule, active = well fitted curve in the direction sought with a large enough effect in the repeat runs; inconclusive = weak or mixed curves; inactive = no such curve, though single readings can be large; an effect the other way counts as inactive or inconclusive.
% is set by controls: 0 for no effect and ±100 for the full control effect.

Luciferin 4-monooxygenase (Photinus pyralis), sequence (P08659 whole entry, looked up): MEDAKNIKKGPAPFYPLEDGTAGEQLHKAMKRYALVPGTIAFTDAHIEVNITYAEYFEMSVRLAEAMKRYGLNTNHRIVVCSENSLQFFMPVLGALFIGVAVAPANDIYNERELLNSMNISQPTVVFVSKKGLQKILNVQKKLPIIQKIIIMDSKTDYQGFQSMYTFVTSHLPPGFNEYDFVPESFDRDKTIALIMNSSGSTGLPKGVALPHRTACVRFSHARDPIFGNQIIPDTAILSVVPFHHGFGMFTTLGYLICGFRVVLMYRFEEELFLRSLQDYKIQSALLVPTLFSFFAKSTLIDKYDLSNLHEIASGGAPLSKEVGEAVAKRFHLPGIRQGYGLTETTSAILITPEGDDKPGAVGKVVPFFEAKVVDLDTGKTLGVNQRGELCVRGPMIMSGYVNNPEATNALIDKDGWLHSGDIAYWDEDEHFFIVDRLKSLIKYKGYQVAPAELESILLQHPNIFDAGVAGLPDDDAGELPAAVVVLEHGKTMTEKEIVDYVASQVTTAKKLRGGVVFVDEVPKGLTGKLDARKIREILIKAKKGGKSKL
Nuclear receptor subfamily 1 group I member 3 (Homo sapiens), sequence (Q14994 whole entry, looked up): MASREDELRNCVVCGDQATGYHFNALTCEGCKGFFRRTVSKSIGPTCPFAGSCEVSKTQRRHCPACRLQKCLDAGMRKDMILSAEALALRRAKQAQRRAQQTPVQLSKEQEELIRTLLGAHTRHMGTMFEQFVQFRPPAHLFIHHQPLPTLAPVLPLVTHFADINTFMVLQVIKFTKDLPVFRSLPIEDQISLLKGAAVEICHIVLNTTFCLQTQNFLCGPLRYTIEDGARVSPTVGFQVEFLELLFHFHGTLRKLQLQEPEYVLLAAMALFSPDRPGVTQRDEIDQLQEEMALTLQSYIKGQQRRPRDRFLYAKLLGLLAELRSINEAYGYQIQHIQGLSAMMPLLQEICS
Thyrotropin receptor (Homo sapiens), sequence (P16473 whole entry, looked up): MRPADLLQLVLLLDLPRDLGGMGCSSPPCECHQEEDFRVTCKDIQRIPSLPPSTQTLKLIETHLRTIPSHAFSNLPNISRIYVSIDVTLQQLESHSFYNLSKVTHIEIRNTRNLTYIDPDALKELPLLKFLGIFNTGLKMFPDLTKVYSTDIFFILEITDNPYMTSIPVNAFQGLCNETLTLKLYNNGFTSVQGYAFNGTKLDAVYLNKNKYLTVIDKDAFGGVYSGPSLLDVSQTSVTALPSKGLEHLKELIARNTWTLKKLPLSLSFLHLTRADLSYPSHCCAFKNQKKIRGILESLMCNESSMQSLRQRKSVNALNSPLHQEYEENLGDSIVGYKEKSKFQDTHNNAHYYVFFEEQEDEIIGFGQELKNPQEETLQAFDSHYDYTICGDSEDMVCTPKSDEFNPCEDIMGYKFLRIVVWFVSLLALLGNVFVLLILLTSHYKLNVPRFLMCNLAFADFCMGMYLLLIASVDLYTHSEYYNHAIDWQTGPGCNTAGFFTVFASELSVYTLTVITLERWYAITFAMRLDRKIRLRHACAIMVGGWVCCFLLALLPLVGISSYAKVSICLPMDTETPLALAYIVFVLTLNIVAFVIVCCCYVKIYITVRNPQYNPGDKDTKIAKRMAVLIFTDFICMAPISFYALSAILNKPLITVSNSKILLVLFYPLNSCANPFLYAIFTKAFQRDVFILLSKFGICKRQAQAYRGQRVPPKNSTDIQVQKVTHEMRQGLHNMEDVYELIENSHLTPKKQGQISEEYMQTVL

For the compound `Clc1ccccc1CN1CCc2sccc2C1`, the Potency result in [1], in [2], in test [3], in [4], in test [5] and in test [6] was “inactive” each time. In addition, the Potency entry in test [7] and in [8] was “inactive” in each case.

As to `CN(C)CCOC(c1ccccc1)c1ccccc1` (tested in a mixture with another compound), the Potency result in test [9], in test [10], in test [5], in test [6], in test [7] and in [8] was “inactive” throughout.

As for `CCN(CC)CCOc1ccc(C(O)(Cc2ccc(Cl)cc2)c2ccc(C)cc2)cc1` (stereo unspecified), the Potency entry in test [9], in [11], in [12] and in test [6] was “inactive” in each case. The Potency was 49.2 µM (active) in test [13]; 29.8 µM (active) in test [15]; 23.9 µM (active) in [5]; 16.9 µM (active) in [17]; 15.1 µM (active) in [7]; 23.9 µM (active) in test [8]. Further, the outcome in [14] was inactive. In test [16], the activity change, positive = activation was -61% [at 42.5 µM] (inactive).

With `Cc1c(-c2ccc(O)cc2)n(Cc2ccc(OCCN3CCCCCC3)cc2)c2ccc(O)cc12`, the Potency in test [5] was 15.1 µM (active); in test [17], 3.01 µM (active); in test [7], 9.52 µM (active); in test [8], 16.9 µM (active). Besides, in test [6], the Potency entry is “inactive”.

As to `C=CCCCCCCC=C`, the Potency result in test [1], in test [2], in [10], in test [5], in test [17] and in test [6] was “inactive” each time. For the same compound, the Potency result in test [7] and in [8] was “inactive” each time.

On to `CC1(C)C(=O)N(Br)C(=O)N1Br`, for which the Potency result in [1], in test [2], in test [18], in test [19], in test [3] and in test [20] was “inactive” each time. Moreover, the Potency entry in [11], in test [12], in test [4], in [13], in [15] and in test [5] was “inactive” throughout. Also, the Potency result in test [17] and in test [8] was “inactive” in each case. The outcome in [14] was inactive. In addition, the activity change, positive = activation in [16] was 3.41% (inactive).

For the compound `C[n+]1c2cc(N)ccc2cc2ccc(N)cc21` (tested in a mixture with another compound), the Potency entry in [9] and in test [4] was “inactive” throughout. Also, the Potency in [17] was 5.35 µM (active); in test [6], 23.9 µM (active).

Turning to `CN(C)CCCN1c2ccccc2CCc2ccccc21`, the Potency is 30.6 µM (active) in test [1]; 38.9 µM (active) in [4]; 43.6 µM (active) and inactive in test [8]. The Potency result in [2], in [10], in test [5], in test [17], in [6] and in test [7] was “inactive” each time.

Consider `CNCC[C@H](Oc1cccc2ccccc12)c1cccs1`, for which the Potency in [1] is 21.1 µM (active); in [2] it was 26.6 µM (active); in [18], 29.8 µM (active); in test [20] it was 33.5 µM (active); in test [5], 23.9 µM (active); in test [17] it was 23.9 µM (active). In test [7], the Potency is 23.9 µM (active). Further, the Potency result in [19], in test [12], in test [13] and in test [6] was “inactive” throughout. Besides, the compound was classed as inactive in [14]. Moreover, the activity change, positive = activation in test [16] is -62.1% [at 42.5 µM] (inactive).

(Values after PubChem BioAssay (Tox21).)
